Screens deposited in PubChem BioAssay by several laboratories.
KCC2 mod – KCC2 (human) Cl- transport modulation; Q9H2X9; KCC2 cells, thallium flux FluoZin-2 fluorescence; B-score of Tl+ flux slope (higher = more flux/activation; lower = inhibition) at 10 µM; 190,000 tested, 2.2% active; AID 1456;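 active means thallium flux slope and its plate-corrected score both differing from the plate sample mean at a set confidence after two filtering rounds, in either direction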;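 further: slope of fluorescence scaled to starting intensity during 10 to 20 s after thallium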
S1P3 antagonist – blocks the human S1P3 receptor; 170,000 tested, 0.27% active; Q99500; inhibition, % at 4.98 µM; AID 485; CHO S1P3 NFAT-BLA reporter, FRET fluorescence, antagonist mode;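 active means inhibition above the plate cutoff, the mean inhibition of test wells on that plate plus 3 SD, cut at about 28% in these data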;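 further: cells challenged with S1P at its EC80 of 0.8 µM; blue over green emission ratio from cleaved BLA substrate after 4 h stimulation; 0% = S1P-stimulated wells and 100% = unstimulated DMSO-only wells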
RAM network inh – blocks the yeast RAM network | S. cerevisiae dse1pr::URA3 reporter, 5-FOA growth OD615, 2 d; analog-sensitive cbk1-as2 kinase mutant strain | 190,000 tested, 1.8% active | AID 868 | inhibition, % at 50 µM;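 active means inhibition above a set limit, 3 SD over mean compound inhibition, cut at about 8.4% in these data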;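 further: 0% = DMSO-only wells with no growth and 100% = 10 µM 1-NA-PP1 full growth; inhibition rescues growth on 5-FOA so higher OD means more RAM inhibition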
S1P4 ag – agonists of human S1P4 receptor. AID 1509. activation, % at 4.98 µM. S1P4-expressing cell line, agonist reporter assay. 220,000 tested, 0.35% active. O95977; in the data active means activation above about 11%;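 further: 0% = DMSO vehicle and 100% = reference agonist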
S1P4 antag – blocks the human S1P4 receptor | inhibition, % at 4.98 µM | 220,000 tested, 0.26% active | AID 1510 | O95977 | S1P4-expressing cells, antagonist mode, reporter read-out; in the data active means inhibition above about 29%;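 further: 0% = wells stimulated with agonist and 100% = vehicle wells without agonist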
ROMK primary – human ROMK K+ channel modulation, primary screen | P48048 | Tet-inducible ROMK, thallium flux fluorescence; actives lie on both sides | B-score at 10 µM | 130,000 tested, 2% active | AID 1918;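 active means signal ratio slope over the read window, or its plate-corrected B-score, at least 3 SD from the plate mean, either direction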;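 further: B-score of the F/F0 ratio slope over 7 to 12 s after thallium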
Target sequence (P48048 whole entry, looked up): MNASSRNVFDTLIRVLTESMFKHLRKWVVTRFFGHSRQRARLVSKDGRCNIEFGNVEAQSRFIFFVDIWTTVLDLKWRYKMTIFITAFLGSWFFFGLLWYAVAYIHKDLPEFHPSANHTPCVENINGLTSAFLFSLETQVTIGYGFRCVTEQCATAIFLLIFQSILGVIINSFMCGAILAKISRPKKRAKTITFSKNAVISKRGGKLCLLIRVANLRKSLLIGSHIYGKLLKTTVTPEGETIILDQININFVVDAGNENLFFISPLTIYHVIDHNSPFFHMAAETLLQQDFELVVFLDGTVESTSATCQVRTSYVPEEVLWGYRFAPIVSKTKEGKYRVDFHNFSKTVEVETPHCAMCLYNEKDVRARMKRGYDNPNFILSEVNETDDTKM
The depositor's hits bear a star; / = not tested or not shown. A selection: hits, their analogues and other compounds. The true share with any hit is near 5.1%.

SMILES	KCC2 mod	S1P3 antagonist	RAM network inh	S1P4 ag	S1P4 antag	ROMK primary
COc1ccc(/C=N/Nc2ccc(C(F)(F)F)cc2[N+](=O)[O-])cc1O	-0.31	-6	10*	-1	-9	0.17
CCCn1c(=O)c(C(=O)OCC)c(O)c2cc(Br)ccc21	-1.3	-20	9.8*	-1	0	/
COc1ccc(C(=O)Nc2cc(C(C)=O)c(C)oc2=O)cc1	0.78	-17	2	1	-20	0.9
CCn1c(CCCOc2ccc(Cl)cc2Cl)nnc1SCC(=O)Nc1cc(F)ccc1C	-0.71	0	5	1	6	/
O=c1c2cc(N3CCOCC3)ccc2[nH]c(=S)n1Cc1ccccc1Cl	0.7	-1	8.5*	2	-25	0.21
O=[N+]([O-])c1ccc(N2CCOCC2)cc1O	/	-11	/	1	-13	/
CC1CCN(C(=O)c2cc(F)c(F)cc2Cl)CC1	-0.16	/	-1	0	-13	-0.16
CC1=NNC(=O)C1CCC(=O)N/N=C/c1ccccc1 (centres undefined)	0.26	5	/	1	1	-0.66
N/N=C1\CCCc2c1[nH]c1ccc([N+](=O)[O-])cc21	0.18	-11	/	0	-8	-0.27
C/C(=N\NC(=O)COc1ccc(C(C)(C)C)cc1)c1ccccc1	0.57	-22	2	1	-4	-1.3
CCCOC(=O)Nc1cc(OC)ccc1[N+](=O)[O-]	-0.19	-19	-1	0	13	0.85
O=C(Nc1cc([N+](=O)[O-])ccc1Cl)C(Sc1ccccc1)c1ccccc1 (centres undefined)	-0.2	-1	5	1	4	0.0049
CCOC(=O)c1cc(NC(=O)c2ccccc2)c(=O)oc1-c1ccccc1	0.015	/	9.5*	-3	13	/
Cc1ccc(S(=O)(=O)Nc2ccc(N=Nc3ccc(O)cc3)cc2)cc1	0.019	3	11*	-2	-10	2.5
COc1ccc2nc(NC(=O)C(NS(=O)(=O)c3cccs3)C(C)C)sc2c1 (centres undefined)	/	-42	8.8*	1	-22	-0.3
CN(c1ccccc1)S(=O)(=O)c1ccc(NC(=S)NC(=O)c2ccccc2)cc1	3*	/	1	1	-3	/
O=C(CN1N=C(c2ccc(Cl)cc2)CCC1=O)NCCN1CCc2ccccc2C1	0.12	-6	1	-1	-17	-1.9
O=C(/C=C/c1ccccc1Cl)c1ccccc(=O)c1O	31*	-49	1	0	3	-4.2*
COc1ccccc1NC(=O)CN1CCN(CC(=O)Nc2ccc(Cl)c(C(F)(F)F)c2)CC1	/	-8	-1	0	-14	-2.5*
CCc1cccc(NC(=O)c2cc(S(=O)(=O)N(C)C)ccc2N2CCCC2)c1	-0.17	-16	11*	0	-9	-0.32
O=C(/C=C/c1ccc(F)cc1)NC(=S)N1CCOCC1	1.7	-5	2	0	-17	0.49
Fc1cccc2sc(Nc3nnc(-c4ccco4)o3)nc12	33*	-38	2	1	-3	5.1*
CCOC(=O)N1CCN(CC(=O)Nc2ccc([N+](=O)[O-])cc2C(=O)Nc2ccccc2F)CC1	0.32	-10	3	0	-8	/
O=c1cc(O)c2ccc(O)cc2o1	-0.25	-4	1	0	-10	/
CCCc1nc(NC(=O)c2ccccc2)nc(NC(=O)c2ccccc2)n1	-0.084	-3	/	-1	-4	/
SMILES	KCC2 mod	S1P3 antagonist	RAM network inh	S1P4 ag	S1P4 antag	ROMK primary
O=C(Nc1nnc(-c2ccccc2Cl)o1)c1ccc(S(=O)(=O)N2CCCCCC2)cc1	8.5*	-3	1	-2	15	/
O=C(CCc1ccccc1)NC(=S)Nc1ccccc1Br	3.2	-8	1	0	-15	-1.5
CC(C)(C)C1=NN(C(=O)c2ccccc2)C(O)(C(C)(C)C)C1 (centres undefined)	0.0064	/	10*	1	1	1
Nn1cnnc1N/N=C/c1cc(Br)cc(Br)c1O	/	/	9.6*	0	4	/
COCCN(C(=O)c1ccccc1OC1CCN(S(C)(=O)=O)CC1)C(C)C	-0.089	-2	0	0	-2	0.48
CCOCCCNC(=O)CCCC1=NS(=O)(=O)c2ccccc2N1	0.48	-16	0	-2	-7	-0.065
COc1ccccc1NC(=O)c1c(Nc2ccccc2F)sc(C(=O)Nc2cccc(Cl)c2)c1N	0.048	-8	11*	5	-6	-0.14
CCOc1cc(C2NN=C(c3ccc(C)cc3)S2)ccc1O (centres undefined)	41*	-6	1	-1	5	/
CN1C/C(=C/c2ccsc2)C(=O)/C(=C/c2ccsc2)C1	-0.072	6	1	-2	12	/
CC(=O)NC(=S)NNC(=O)CCc1ccccc1	0.87	1	1	-1	-4	0.47
CC(C)c1ccc(OCC(O)CN2CCN(c3ccccc3)CC2)cc1 (centres undefined)	0.26	16	2	1	-16	-2.8*
COc1ccc(C(=O)NC(=S)NC(C)(C)C)cc1Br	4.1*	/	1	0	-12	/
Cc1cc(C)cc(OCC(=O)NNC(=O)CCC(=O)NCc2ccccc2)c1	-0.72	/	0	1	-34	/
CCCCn1c(N)c(C(=S)NC(=O)CC(C)(C)C)c(=O)n(C)c1=O	28*	-42	0	1	-8	/
CC(C)CC(=O)NC1(C(F)(F)F)C(=O)N(CC(C)C)C2=C1C(=O)CC(C)(C)C2 (centres undefined)	0.59	-4	1	0	-11	-0.074
O=C(CCn1nc(-c2ccc(Cl)cc2)c2ccccc2c1=O)NN1CCOCC1	-0.97	5	/	0	5	/
CC12CN3CC(C)(CN(C1)C3c1ccccc1F)C2 (centres undefined)	0.88	-11	/	-1	3	/
Cc1ccc(/C(C#N)=C\c2cn(C)c3ccccc23)cc1	/	-14	8.9*	1	3	-1.7
COc1ccc(NC(=O)c2ccc(-c3ccc([N+](=O)[O-])cc3)o2)cc1	-0.07	-17	3	-1	-2	-0.42
Cc1ccc(NC(=S)NC(=O)c2ccc(-c3ccc(Cl)cc3)o2)c(O)c1	0.96	-14	10*	4	-11	-0.38
Cc1cccc(C(=O)Nc2nc(C)c(C(=O)Nc3ccc4c(c3)CCC4)s2)c1	-0.18	/	8.6*	2	0	/
CCOc1ccc(N=Nc2cc(C(C)C)ccc2O)cc1	-0.016	2	10*	0	-15	0.86
CCc1cc(-c2n[nH]c(=S)n2C(C)c2ccccc2)cs1 (centres undefined)	3.9*	/	-1	1	3	-0.87
